HIF-2a inh – HIF-2a reporter inhibitors, primary screen, luminescence, 786-0 RCC cells; 786-0 RCC cells HIF-2a reporter, luciferase luminescence, overnight; inhibition, % at 18.8 µM; 360,000 tested, 0.72% active; AID 624352, 2012;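 active means inhibition of the luminescence signal of 40% or more relative to plate controls, in a single-dose primary screen at 18.75 µM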
CHOP inh – inhibitors of CHOP promoter induction, primary screen, cell-based, unfolded protein response, luciferase reporter; CHO-K1 CHOP-promoter luciferase, tunicamycin-induced, 15-18 h; inhibition, % at 10 µM; 220,000 tested, 3.8% active;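 active means compounds that reduced the stress-induced luciferase reporter signal by more than about 70% of percent inhibition, limit read from the data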;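 further: 0% = tunicamycin plus vehicle and 100% = wells without tunicamycin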
KKLEB cytotox – cytotoxicity in KKLEB CF airway cells, primary screen, cytotoxicity control for CF NF-kB inhibitor project, cell-based, uHTS, fluorescence assay plates; KKLEB CF airway cells viability, ATPlite luminescence, overnight; stronger effect = lower value; cells stimulated with P. aeruginosa culture filtrate; activity change (cytotoxicity), % at 5 µM; 360,000 tested, 0.36% active;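 active means corrected activity change at or below -50% at 5 µM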
MITF TRPM1 inh – inhibitors of MITF-dependent TRPM1 promoter reporter, primary screen, cell-based, SK-MEL-5, single point, luciferase. AID 488899, 2010. 330,000 tested, 0.83% active. SK-MEL-5 TRPM1 promoter luciferase, 24 h. inhibition, % at 12.5 µM;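 active means mean inhibition across replicates of 60% or more, whatever share of single replicates reaches that level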
CF NFkB inh – inhibitors of PAF-induced NF-kB signaling, primary screen, cell-based, GFP fluorescence, uHTS; AID 588850, 2011; KKLEB NF-kB-GFP reporter, GFP fluorescence overnight; inhibition, % at 5 µM; 360,000 tested, 0.86% active;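 active means at least 50% inhibition at 5 µM, scaled per plate between neutral and stimulator controls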;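 further: PAF is a Pseudomonas aeruginosa culture filtrate used as stimulus; plate controls were PAF-stimulated DMSO wells for no effect and unstimulated DMSO wells for full effect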
Peg3 promoter – Peg3 promoter-driven luciferase inhibitors, primary screen, cell-based, HeLa, luciferase luminescence. AID 588405, 2011. HeLa PEG-Prom luciferase reporter, overnight. 360,000 tested, 1.7% active. inhibition, % at 20 µM;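 active means inhibition of at least 50% at 20 µM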
Mdm2-MdmX confirm – retested Mdm2-MdmX interaction blockers, confirmation, cell-based, luminescence, single concentration, set 2 | 740 tested, 99% active | SaOS-2 split-luciferase Mdm2/MdmX complementation | shares compounds with HIF-2a inh | inhibition, % at 8 µM;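 active means mean inhibition of the luminescence signal across two replicates at or above 26 percent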
HIF-2a inh conf – HIF-2a reporter inhibitor retest, confirmation, luminescence, 786-0 RCC cells; AID 651580, 2012; shares compounds with HIF-2a inh; 1,800 tested, 56% active; inhibition, % at 18.8 µM; HIF-2a luciferase reporter luminescence, overnight;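 active means mean inhibition across four replicates of at least 40 percent at the single tested concentration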
HIF-1a counter – HIF-1a luciferase reporter signal reduction – MiaPaCa-2 cells, single concentration, counter-screen for HIF-2a inhibitor project, confirmation. inhibition, % at 18.8 µM. shares compounds with HIF-2a inh. MiaPaCa-2 HIF-1a luciferase reporter, desferoxamine, overnight. 1,800 tested, 72% active;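 active means mean inhibition of the reporter signal across four replicates at the single tested dose of 50% or more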
Numbers without * were called inactive. Compounds with a hit are over-represented: about 4.3% of the library has one in this group of screens.

How did CCOC(=O)Cc1csc(NC(=S)NC(=O)c2ccccc2C)n1 do in these assays?
HIF-2a inh: 54*; CHOP inh: -2; KKLEB cytotox: 3; MITF TRPM1 inh: -4; CF NFkB inh: 6; Peg3 promoter: -8; HIF-2a inh conf: 58*; HIF-1a counter: 17

Results for Cc1cc(C)c2cc(C#N)c(NCCNC(=O)c3ccncc3)nc2c1 ?
HIF-2a inh: 4

How did O=C(O)CCCCCNC(=O)OCC1c2ccccc2-c2ccccc21 do in these assays?
HIF-2a inh: 18; KKLEB cytotox: 6; MITF TRPM1 inh: -1; CF NFkB inh: -4; Peg3 promoter: 0

How did CCOC(=O)Cc1csc(NC(=S)NC(=O)c2ccc(F)cc2)n1 do in these assays?
HIF-2a inh: 86*; CHOP inh: 3; KKLEB cytotox: -8; MITF TRPM1 inh: 10; CF NFkB inh: -12; Peg3 promoter: 1; HIF-2a inh conf: 89*; HIF-1a counter: 59*

Results for COc1ccc(OC)c2sc(N(CCCN(C)C)C(=O)CCS(=O)(=O)c3ccccc3)nc12 ?
HIF-2a inh: 45*; KKLEB cytotox: -30; MITF TRPM1 inh: 21; CF NFkB inh: 86*; Peg3 promoter: 109*; HIF-2a inh conf: 37; HIF-1a counter: 60*

What do the screens show for `N#CCC(=O)N/N=C\c1cccc(OC/C=C/c2ccccc2)c1`?
HIF-2a inh: 64*; KKLEB cytotox: 9; MITF TRPM1 inh: 10; CF NFkB inh: -5; Peg3 promoter: 52*; HIF-2a inh conf: 71*; HIF-1a counter: 11

How did CC(C)(C)C(=O)Nc1nnc(SCC(=O)NC2CCCCC2)s1 do in these assays?
HIF-2a inh: 14; KKLEB cytotox: -8; MITF TRPM1 inh: -2; CF NFkB inh: 4; Peg3 promoter: -10

How did CC(=O)NC1(C(Cl)(Cl)Cl)Oc2ccccc2O1 do in these assays?
HIF-2a inh: 47*; CHOP inh: 10; KKLEB cytotox: -6; MITF TRPM1 inh: 3; CF NFkB inh: 2; Peg3 promoter: 24; HIF-2a inh conf: 19; HIF-1a counter: 20

Results for CC1=C(C(=O)OCc2ccc3c(c2)OCO3)C(c2ccc(F)cc2)NC(=O)N1 (stereo not given) ?
HIF-2a inh: 23; KKLEB cytotox: -32; MITF TRPM1 inh: 46; CF NFkB inh: 86*; Peg3 promoter: 55*; Mdm2-MdmX confirm: 97*

What do the screens show for `C/C(=N/NC(=O)c1ccc(C(C)(C)C)cc1)c1ccccn1`?
HIF-2a inh: -170; KKLEB cytotox: -6; MITF TRPM1 inh: 22; CF NFkB inh: 26; Peg3 promoter: -95

What do the screens show for `COC(=O)c1cc(C)nc2c1c(C)nn2-c1ccccc1`?
HIF-2a inh: -56; KKLEB cytotox: -1; MITF TRPM1 inh: -1; CF NFkB inh: 11; Peg3 promoter: -42

Results for C=CCC1CCCCC1=C(C#N)c1ccccc1 (stereo not given) ?
HIF-2a inh: 9; KKLEB cytotox: 0; CF NFkB inh: 10; Peg3 promoter: 6

Assay outcomes as filed in PubChem BioAssay.
